GPR151 activ = activators of human GPR151, primary screen, cell-based, PathHunter beta-arrestin, luminescence; AID 1508602, 2020; PathHunter beta-arrestin GPR151 cells; G-protein coupled receptor 151 (Homo sapiens), Q8TDV0; 1% of 650,000 active; activation, % at 11.2 µM; in the data active = activation above about 4.9%;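 also: 0% = median of compound wells and 100% = cells with positive control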
Target sequence (Q8TDV0 whole entry, looked up): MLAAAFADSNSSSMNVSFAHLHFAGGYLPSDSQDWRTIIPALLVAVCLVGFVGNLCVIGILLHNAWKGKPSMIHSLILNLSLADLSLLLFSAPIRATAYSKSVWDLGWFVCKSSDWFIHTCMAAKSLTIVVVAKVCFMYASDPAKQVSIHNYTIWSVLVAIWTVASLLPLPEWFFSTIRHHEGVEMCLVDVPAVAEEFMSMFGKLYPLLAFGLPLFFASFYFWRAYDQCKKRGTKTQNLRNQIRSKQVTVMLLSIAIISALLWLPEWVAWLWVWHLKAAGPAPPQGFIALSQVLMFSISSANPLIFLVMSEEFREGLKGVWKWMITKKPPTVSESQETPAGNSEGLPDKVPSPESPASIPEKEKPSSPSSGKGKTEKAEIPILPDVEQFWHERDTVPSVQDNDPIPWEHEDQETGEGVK
TEAD-YAP block = TEAD-YAP interaction inhibition, primary screen, TEAD-YAP interaction inhibitor project, luminescence, HEK-TIYL cells. TEAD-Gal4/YAP UAS-luciferase luminescence. AID 1259422, 2018. inhibition, % at 9.12 µM. 1.4% of 640,000 active; in the data active = inhibition above about 32%;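 also: 0% = median of test compound wells and 100% = reference inhibitor wells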
MITF primary = MITF inhibitors, primary screen, biochemical, AlphaScreen, human; Microphthalmia-associated transcription factor (Homo sapiens), O75030; AlphaScreen MITF homodimerization, bead proximity signal; inhibition, % at 2.6 µM; 0.91% of 650,000 active; in the data active = inhibition above about 50%;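 also: 0% = vehicle wells with protein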
FBW7 act = FBW7 E3 ligase activators, primary screen, biochemical, AlphaScreen, human; 0.13% of 650,000 active; AlphaScreen FBW7–phospho-cyclin E peptide binding, activator screen; F-box/WD repeat-containing protein 7 (Homo sapiens), Q969H0; AID 1259310, 2017; normalized activity (activation), % at 26.1 µM; in the data active = normalized activity above about 1.9%;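 also: purified mutant Fbw7 with reduced substrate affinity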
* hit, by the source's call; . = no result given; ! = a repeat was not active. Rows were chosen to be rich in hits. Some 3.5% of all compounds tested hit in one or more screens of this group.

SMILES | GPR151 activ | TEAD-YAP block | MITF primary | FBW7 act
Nc1cccc2[nH]c(-c3ccccc3)nc12 | 4 | -14 | 8 | 0
COc1ccc(-c2cc(N3CCN(C/C=C/c4ccccc4)CC3)ncn2)cc1 | 1 | 35* | -9 | 0
CC1CC(C)CN(C(=O)c2cccc3ccccc23)C1 (stereo not given) | -1 | -1 | 7 | 0
Cc1ccccc1-c1nc(-c2ccc(Br)cc2)no1 | 1 | -8 | 0 | 0
COc1ccccc1CNC(=O)c1sc2ncn(Cc3ccccc3Cl)c(=O)c2c1C | 0 | 3 | 16 | 0
COc1cc(C(=O)/C=C/Nc2ccc(Cl)cc2)cc(OC)c1OC | 1 | 38* | -3 | 0
O=c1cc2oc3cc(O)c(O)cc3c(-c3cccnc3)c-2cc1O | 1 | 5 | 100* | -1
Cc1ccc(-c2nc3ccccc3c(=O)n2CC(=O)Nc2ccccc2C(F)(F)F)cc1 | -1 | -37 | 0 | 0
O=C1CC(c2cccc([N+](=O)[O-])c2)c2c(ccc3ccccc23)N1 (stereo not given) | 1 | 61* | -5 | 0
COc1ccc(OC)c(C(=O)COc2ccccc2C#N)c1 | 0 | 41* | 19 | 0
CCOc1ccc(NS(=O)(=O)c2ccc(CN3C(=O)c4cccnc4C3=O)cc2)cc1 | 1 | -3 | 5 | 0
CC(=O)Nc1ccc(C2=N/C(=C/c3ccc(OC(C)=O)c(OC(C)=O)c3)C(=O)O2)cc1 | 0 | 3 | 2 | 0
COc1ccc(-c2cnc(NC3CC3)nc2)cc1 | -8 | 38* | 10 | 0
Cc1cccn2c(=O)c3cc(C(=O)N(C)C4CCCCC4)n(C)c3nc12 | 1 | 0 | -3 | 0
CCOC(=O)c1ccccc1NC(=O)CSc1ccc2nc(-c3ccc(OC)cc3)cn2n1 | 0 | -3 | 12 | 0
COc1cc(C(=O)Nc2ccc3c4c(cccc24)CC3)cc(OC)c1OC | 0 | 53* | 11 | 0
COc1ccc(C(NC(C)=O)c2c(OC(C)=O)ccc3ccccc23)cc1 (stereo not given) | 0 | 62* | 15 | 1
NS(=O)(=O)c1ccc(N2CCN(S(=O)(=O)c3cccs3)CC2)c([N+](=O)[O-])c1 | 1 | 34* | 0 | 0
CN1CCC(Oc2ccnc(C(=O)Nc3ccc4[nH]ncc4c3)c2)CC1 | -1 | 10 | 10 | 1
CCOCCCNC1CCN(c2nc(C)c3cc(OC)ccc3n2)CC1 | 1 | 49* | -5 | 0
CN(Cc1ccccc1)CC(O)COc1ccc(CNC2CC2)cc1 (stereo not given) | 1 | 7 | -14 | 0
CCOC(=O)c1sc(NC(=O)CSc2nnc(CNC(=O)c3ccc(OC)cc3)n2-c2ccccc2OC)c(C(=O)OCC)c1C | 1 | 15 | 8 | 0
O=[N+]([O-])c1cccc(S(=O)(=O)N2CCN(Cc3ccc4c(c3)OCO4)CC2)c1 | -2 | 9 | 19 | 0
CCOC(=O)c1ccccc1NC(=O)C(C)N(c1ccc(OCC)cc1)S(C)(=O)=O (stereo not given) | -1 | 57* | -8 | 0
CC(=O)C1=C(C)NC(SCC(=O)O)=C(C#N)C1c1ccccc1 (stereo not given) | 0 | -8 | 14 | 0
SMILES | GPR151 activ | TEAD-YAP block | MITF primary | FBW7 act
CCc1ccc2c(c1)[C@H]1OCC[C@H]1[C@@H](c1cccs1)N2 | 1 | 47* | 17 | 0
Cc1ccccc1-c1coc2cc(O)ccc2c1=O | 2 | -10 | -18 | 0
Cc1c(/C=C/C(=O)c2ccc(O)cc2)cnn1C | -1 | 51* | 0 | 0
O=C(OCc1ccccc1)/C(=C/c1cccc([N+](=O)[O-])c1)NC(=O)c1ccco1 | 0 | -5 | 4 | 0
c1ccc2oc(-c3ccc(OC4CCNCC4)cc3)cc2c1 | 2 | 68* | -4 | 0
Cc1ccc(C(NC(=O)C(C)C)c2ccc3cccnc3c2O)cc1 (stereo not given) | 0 | 86* | 21 | -1
COc1ccc(C(=O)COc2cccc3c(=O)n(C)ccc23)cc1 | 3 | 48* | -3 | 0
CCCCc1nc2cc(NC(=O)NCC)c(C)nc2n1Cc1cccc(OC)c1 | 1 | -20 | 1 | 0
COc1ccccc1N1C(=O)CC(S/C(N)=N/N=C(\C)c2ccc(O)cc2)C1=O (stereo not given) | 0 | -7 | 82* | 0
O=C(O)c1cccc(NC(=S)N/N=C/c2cc([N+](=O)[O-])ccc2O)c1 | 0 | 40* | -1 | 0
CC(=O)C1=C(O)C(=O)N(c2nc3ccccc3s2)C1c1ccc(Cl)cc1Cl (stereo not given) | 1 | 66* | 20 | 0
CCN1C(=O)/C(=C2\C=Cc3ccccc3N2CC)SC1=S | 1 | -7 | 7 | -1
CCCCC[C@@](C)(O)/C=C/[C@@H]1[C@@H](C/C=C\CCCC(=O)OC)[C@@H](O)C[C@H]1O | 1 | . | 6 | .
CN(C)S(=O)(=O)c1cccc(-c2cn3cc(Cl)ccc3n2)c1 | -1 | -44 | 15 | 0
COC(F)(C(=O)Nc1ccc(C)c(Br)c1C(=O)O)C(F)(F)F (stereo not given) | 1 | 2 | -13 | 0
Cc1ccccc1OCc1nc2ccc(-c3ccnc(N)n3)cc2[nH]1 | 1 | 52* | 6 | 0
Cc1cc(/C=C2/C(=O)NC(=O)N(Cc3ccco3)C2=O)c(C)n1-c1ccc(F)cc1 | 0 | 4 | 21 | 0
COc1cccc(N2C(=O)/C(=C/c3ccc([N+](=O)[O-])s3)C(=O)NC2=S)c1 | -2 | 7 | 22 | 1
CCN1/C(=C/c2ccc3ccc(C)cc3[n+]2CC)Sc2cc(C)c(C)cc21 | 2 | 89* | 24 | -1
O=c1c(C=NCCc2ccccn2)c(CSc2ccc(Cl)cc2)[nH]n1-c1nc2ccccc2s1 | 1 | 0 | 65* | 0
Cc1sc2nc(SCC#N)[nH]c(=O)c2c1C | 0 | 46* | 1 | 1
Cc1cccc(NC(=O)c2ccc(CN3CCc4ccccc4C3)cc2)c1 | 0 | 36* | -3 | 0
O=C1CN(Cc2ccccc2)c2ccccc2N1 | -2 | 96* | 7 | 0
COc1ccc(-c2nsc3c(N4CCCCC4C)ncnc23)cc1 (stereo not given) | -1 | 93* | 10 | 0
c1cc(-n2cnc3c(NCCN4CCOCC4)nc(N4CCOCC4)nc32)cs1 | -1 | 56* | 0 | 0
CCn1ccc2ccc(OC)cc2c1=O | -1 | -10 | 16 | 2.1*
COc1ccc2oc(=Nc3ccccc3)c(-c3nc4ccccc4[nH]3)cc2c1 | -2 | -21 | 9 | 0
CC(NC(=O)Cc1ccc(F)cc1)c1ccccc1 (stereo not given) | 3 | -4 | -7 | 0
Clc1ccc(OCCN2CCNCC2)c(Cl)c1 | 1 | 5 | 45 | 0

Compound activity (PubChem BioAssay)
